# PubChem BioAssay (NCI)
# This is part of a sample that, as a whole, favours compounds with a hit. Of some 79,000 tested, about 15% had one in any assay. Unmarked numbers belong to inactive results. Rule as the data show it: active = growth inhibition above about 70%; inactive = the rest.
# Test: NCI Yeast Anticancer Drug Screen. Data for the CLN2oe strain (AID 163);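 also: 0% = growth of vehicle-only control cultures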
# Details: S. cerevisiae CLN2oe strain, at 1.2 µM, hits give high values
# Procedure, shortened: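 Inhibition relative to vehicle-treated yeast is reported. Cells: strain with genetic alteration in cell-cycle control, grown with compound.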
row,SMILES,growth inhibition [%]
1,COc1ccc2nc3cccc([N+](=O)[O-])c3c(NCCNCCN(C)C)c2c1,-1
2,Cc1cccc(/C=N/NC(=S)NC2CCCCC2)n1,-14
3,COC(=O)C(=O)c1c(-c2ccc(Cl)c(Cl)c2)[nH]c2[nH]n(-c3ccccc3)c(=O)c2c1=O,-6
4,c1ccc([P+](CCN2Cc3ccccc3C2)(c2ccccc2)c2ccccc2)cc1,19
5,Cc1cc(C)c2[s+]snc2c1,-7
6,CC(C)(Br)C(=O)/C=C/c1ccccc1,-4
7,Cc1ccc(S(=O)(=O)NC(=O)C2C(=O)CC3(CCCCC3)CC2=O)cc1,-12
8,NC(=S)N1N=C2c3ccccc3CC[C@H]2[C@@H]1c1ccc(Cl)cc1,-6
9,O=[N+]([O-])/C=C/c1cc2ccc3ccccc3c2[nH]1,0
10,O=C1C(=C2CCCC2)CCC1CN1CCCCC1 (configuration not stated),-16
11,OC(CC(O)(C(F)(F)F)C(F)(F)F)c1ccc(C(O)CC(O)(C(F)(F)F)C(F)(F)F)cc1 (configuration not stated),3
12,COc1cc2c(cc1OC)[C@@H](Nc1ccc(C#N)cc1)C1COC(=O)[C@@H]1C2c1cc(OC)c(O)c(OC)c1 (some centres not stated),-5
13,O=c1cccccc1[O-].O=c1cccccc1[O-].O=c1cccccc1[O-].[Eu+3],5
14,O=C1c2ccccc2C(=O)c2sc(Nc3ccccc3Cl)nc21,3
15,NC(CCCCCCCCCCCCC(N)C(=O)c1ccccc1)C(=O)c1ccccc1 (configuration not stated),-9
16,CC1=C(C)C(=O)C2=C(OCCO2)C1=O,0
17,c1ccc(-c2cc(C3CO3)c3ccccc3n2)cc1 (configuration not stated),-7
18,S=C1C(=Nc2ccccc2)N(c2ccccc2)/C(=N\c2ccccn2)N1c1ccccc1,-8

row,SMILES,growth inhibition [%]
1,CCC(OC(C)=O)C1CC(C(C)C)CCC1C (configuration not stated),-4
2,CC(C)=CCc1c2c(c(O)c3c(=O)c(-c4ccc(O)c(O)c4)coc13)C=CC(C)(C)O2,-32
3,O=C(NC(N1CCN(c2cc3c(cc2F)c(=O)c(C(=O)O)cn3C2CC2)CC1)(C(F)(F)F)C(F)(F)F)c1ccccc1,2
4,Fc1cc(F)c(F)c(S)c1F,-29
5,COc1ccc2cc3c4cc5c(cc4cc[n+]3cc2c1OC)OCO5,13
6,CCCCCCCCNCCCCCCCC,13
7,Nc1cc(Cl)ccc1Nc1ccccc1,5
8,O=C(/C(=C/c1ccc(O)cc1)c1ccccc1)c1ccccc1,8
9,O=Cc1ccccc1C=O,4
10,C1=CCN([B-](c2ccccc2)[C+]2CCCCC2)C=C1,-6
11,CC/C(=C(\c1ccccc1)c1ccc(OCC[N+](C)(C)C)cc1)c1ccccc1,-7
12,O=S(=O)(c1cccc(C(F)(F)F)c1)N1c2ccccc2-n2cccc2C1c1cccnc1 (configuration not stated),-16
13,Nc1ccc2c(c1)C(=O)c1c(F)cccc1-2,-1
14,CN(C)/C(=N/C(=S)Nc1ccccc1)SCc1ccccc1,-8
15,CCN(CC)C(=S)N/N=C(\C)c1ccccc1O,13
16,CC(C)OC(=O)NNc1cc(Cl)ccc1Cl,-1
17,CC(C)CCC[C@@H](C)[C@H]1CC[C@H]2[C@@H]3CC[C@H]4C[C@H](N)CC[C@]4(C)[C@H]3CC[C@]12C,-7
18,O=C1c2ccccc2-c2ccc(N=Cc3ccccc3)cc21,-7

# Same assay, conditions: S. cerevisiae CLN2oe strain, at 3.7 µM, hits give high values
row,SMILES,growth inhibition [%]
1,COc1ccc2nc3cccc([N+](=O)[O-])c3c(NCCNCCN(C)C)c2c1,-2
2,Cc1cccc(/C=N/NC(=S)NC2CCCCC2)n1,-17
3,COC(=O)C(=O)c1c(-c2ccc(Cl)c(Cl)c2)[nH]c2[nH]n(-c3ccccc3)c(=O)c2c1=O,-13
4,c1ccc([P+](CCN2Cc3ccccc3C2)(c2ccccc2)c2ccccc2)cc1,11
5,Cc1cc(C)c2[s+]snc2c1,-7
6,CC(C)(Br)C(=O)/C=C/c1ccccc1,-3
7,Cc1ccc(S(=O)(=O)NC(=O)C2C(=O)CC3(CCCCC3)CC2=O)cc1,1
8,NC(=S)N1N=C2c3ccccc3CC[C@H]2[C@@H]1c1ccc(Cl)cc1,-10
9,O=[N+]([O-])/C=C/c1cc2ccc3ccccc3c2[nH]1,12
10,O=C1C(=C2CCCC2)CCC1CN1CCCCC1 (configuration not stated),11
11,OC(CC(O)(C(F)(F)F)C(F)(F)F)c1ccc(C(O)CC(O)(C(F)(F)F)C(F)(F)F)cc1 (configuration not stated),68
12,COc1cc2c(cc1OC)[C@@H](Nc1ccc(C#N)cc1)C1COC(=O)[C@@H]1C2c1cc(OC)c(O)c(OC)c1 (some centres not stated),19
13,O=c1cccccc1[O-].O=c1cccccc1[O-].O=c1cccccc1[O-].[Eu+3],11
14,O=C1c2ccccc2C(=O)c2sc(Nc3ccccc3Cl)nc21,47
15,NC(CCCCCCCCCCCCC(N)C(=O)c1ccccc1)C(=O)c1ccccc1 (configuration not stated),-20
16,CC1=C(C)C(=O)C2=C(OCCO2)C1=O,-4
17,c1ccc(-c2cc(C3CO3)c3ccccc3n2)cc1 (configuration not stated),-11
18,S=C1C(=Nc2ccccc2)N(c2ccccc2)/C(=N\c2ccccn2)N1c1ccccc1,-11

row,SMILES,growth inhibition [%]
1,CCC(OC(C)=O)C1CC(C(C)C)CCC1C (configuration not stated),-5
2,CC(C)=CCc1c2c(c(O)c3c(=O)c(-c4ccc(O)c(O)c4)coc13)C=CC(C)(C)O2,-5
3,O=C(NC(N1CCN(c2cc3c(cc2F)c(=O)c(C(=O)O)cn3C2CC2)CC1)(C(F)(F)F)C(F)(F)F)c1ccccc1,0
4,Fc1cc(F)c(F)c(S)c1F,-20
5,COc1ccc2cc3c4cc5c(cc4cc[n+]3cc2c1OC)OCO5,29
6,CCCCCCCCNCCCCCCCC,21
7,Nc1cc(Cl)ccc1Nc1ccccc1,3
8,O=C(/C(=C/c1ccc(O)cc1)c1ccccc1)c1ccccc1,10
9,O=Cc1ccccc1C=O,7
10,C1=CCN([B-](c2ccccc2)[C+]2CCCCC2)C=C1,-6
11,CC/C(=C(\c1ccccc1)c1ccc(OCC[N+](C)(C)C)cc1)c1ccccc1,10
12,O=S(=O)(c1cccc(C(F)(F)F)c1)N1c2ccccc2-n2cccc2C1c1cccnc1 (configuration not stated),-19
13,Nc1ccc2c(c1)C(=O)c1c(F)cccc1-2,4
14,CN(C)/C(=N/C(=S)Nc1ccccc1)SCc1ccccc1,-11
15,CCN(CC)C(=S)N/N=C(\C)c1ccccc1O,-5
16,CC(C)OC(=O)NNc1cc(Cl)ccc1Cl,4
17,CC(C)CCC[C@@H](C)[C@H]1CC[C@H]2[C@@H]3CC[C@H]4C[C@H](N)CC[C@]4(C)[C@H]3CC[C@]12C,-5
18,O=C1c2ccccc2-c2ccc(N=Cc3ccccc3)cc21,-11
